Source: PubChem BioAssay AID720536 (National Center for Advancing Translational Sciences (NCATS), 2013)
Hit rate of the full screen: of about 1,600 compounds, about 650 (41%) were called active. Inconclusive results (about 39%) are left out. So high a share suggests a set chosen from earlier hits. This is one part of a sample in which actives are shown more often than they occur. Calls follow the shape of the dose curve; as a rule, active = well fitted inhibition curve with a large enough effect; inconclusive = small, poorly fitted or top-dose-only effect; inactive = no such curve, though single readings can be large or run the other way.

Test: qHTS for Inhibitors of TGF-b: CCL64 Cells Orthogonal Assay for Cherry Picks; also: nearly all actives have a fitted effect of over 65% in size
Conditions: CCL64 CAGA-GFP reporter, TGF-b stimulated, GFP fluorescence, 18 h; series mostly up to 46.1 µM
From the text: TGF-b is a main component in the TGF-b signaling pathway which plays diverse roles in cellular and development pathways. TGF-b is the mediated by the transcription factors Smads. Although the Smad-dependent pathway is the primary canonical TGF-b signaling node, TGF-b1 can also activate alternative signaling pathways, including those involving MAPK (ERK, JNK and p38). This interaction may mediate or enhance Smad-dependent responses, or can exert Smad-independent effects. The complexity of this signaling cascade allows the TGF-b superfamily to perform unique, overlapping or redundant functions. We believe that targeting the TGF-beta pathway at the Smad-transcription factor level may eliminate the consequences of disrupting the entire pathway and offer specificity without affecting other signaling pathways. Smad3 is the primary transducer of TGF-b's signals and Smad3 regulates many functions attributed to TGF-b signaling. We hypothesize that Smad3 inhibitors will selectively eliminate Smad3-specific TGF-beta signals without undesired off-target effects. We aim to identify Smad3-small molecule antagonists using a quantitative high throughput screening (qHTS) approach. A high-throughput assay was developed to screen the NIH Molecular Libraries Small Molecule Repository (MLSMR). This is a cell based assay, where TGF-b is tagged with GFP. This orthogonal assay was run using CCL64 cells (as opposed to HepG2); activity was desired in this assay as this indicated the hits identified from the screen are not a cell-based artifact. MH087449NIH Chemical Genomics Center [NCGC] NIH Molecular Libraries Probe Centers Network [MLPCN] MLPCN Grant: MH087449 Assay Submitter (PI): Sushil Rane, National Institute of Diabetes and Kidney Diseases
Suspensions of trypsinized CCL64 CAGA-GFP cells were dispensed into white, tissue culture-treated, solid 1536-well plates at 5uL/well (1000 cells/well final concentration) in DMEM medium supplemented with 1% FBS. Plates were incubated at 37 degrees C for 2 hours, after which 23 nL of compounds or DMSO were delivered to each well using a pin tool. One uL of recombinant TGF-beta in DMEM (1% FBS) was then dispensed (500 pg/mL final concentration), and plates were incubated at 37 degrees C for 18 hours. The plates were measured on an Acumen eX3 Explorer plate reader for GFP fluorescence (ex488/em500-530). GFP values were calculated by determining the mean GFP fluorescence of individual cells, and compiling these values for each well to determine a total well GFP signal. The %Activity was determined from the corrected fluorescence values. A titration of the known TGF-B inhibitor SB431542 was included to monitor plate performance, while unstimulated […] (-TGF-B) control wells were used to normalize %Activity of identified inhibitors; unstimulated wells corresponded to 100%Activity (full inhibition), while stimulated cell controls (+DMSO) were used to normalize 0%Activity (no inhibition). Concentration-response curves were fitted to the signals arising from the resulting fluorescence. The concentration-effect curves were then classified based on curve quality (r2), response magnitude and degree of measured activity, and compounds were subsequently categorized based on their curve class.
Potency is read from the fitted curve at half-maximal effect.

Which Potency does the source give for `CCC(C)(O)C(=O)OC1C(=O)OC2CC3C(C)=CC(=O)C(O)C3(C)C3C4(O)OCC23C1C(C)C4O` (stereo not given) here?
The Potency was 0.231 µM (active).

Which Potency does the source give for `O=c1c2ccccc2nc(/C=C/c2ccc(F)cc2)n1-c1ccccc1O` here?
Its Potency is 18.4 µM (active).

With `COC(=O)C1=C(c2cc3ccccc3o2)C[C@@H]2CC[C@H]1N2C(=O)NC1CCCCC1` as the compound, how does the Potency read?
Its Potency is 14.6 µM (active).

Which Potency does the source give for `CC[C@H]1CN2CCc3cc(OC)c(OC)cc3[C@@H]2C[C@@H]1C[C@H]1NCCc2cc(OC)c(OC)cc21` here?
Its Potency is 0.116 µM (active).

For `O=Cc1cn(Cc2ccc(F)cc2Cl)c2ccccc12`, which Potency is on record?
Its Potency is “inactive”.
